Most compounds without a hit are left out; they make up all but 2.2% or so of the library.
Shn3 3UTR inh = reduces Shn3 3'UTR luciferase signal in osteoblasts; hit rate 0.52% among 360,000; inhibition, % at 12.5 µM; Clone20 osteoblast Shn3 3'UTR firefly luciferase, 24 h;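 active = mean inhibition of at least 75% with every replicate also reaching 75%; inconclusive = mean inhibition at least 75% but some replicate below; inactive = mean inhibition below 75%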;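 also: 0% = median of neutral control wells and 100% = pilot-screen positive control compound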
LGR2 inh = Drosophila LGR2 receptor signaling inhibition | inhibition, % at 9.99 µM | hit rate 0.35% among 380,000 | AID 720647 | HEK293 LGR2, CRE-luciferase, bursicon-stimulated, 4 h;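 active = drop in luminescence signal, shown as inhibition above about 50% in the replicate tests, limit read from the data, passing the limit was not always enough; inconclusive = probably only some replicates passing the limit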;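 also: agonist challenge used bursicon conditioned medium at about half maximal strength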
PAX8 reporter = PAX8 transcriptional activity inhibition. RMG-I TPO-luciferase reporter, SteadyGlo, 24 h. inhibition, % at 12.6 µM. hit rate 1.2% among 360,000. AID 652154;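 active = mean replicate inhibition at least 60% with every replicate also reaching 60%; inconclusive = only one of the two criteria is met; inactive = mean below 60% and not all replicates reaching 60%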;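 also: luciferase light reporting Pax8 driven TPO promoter activity; plate controls were median of neutral control wells for no effect and mitoxantrone controls for full effect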
EWS-Fli block = blocks EWS/Fli oncoprotein-driven transcription | A673 NR0B1-luciferase reporter, viability-normalised | inhibition, % at 12.6 µM | hit rate 0.67% among 350,000 | AID 651661;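 active = mean inhibition of at least 50% after viability correction, with every replicate also passing that limit; inconclusive = mean reaches 50% but only one of two replicates passes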;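 also: firefly luciferase signal divided by Alamar Blue viability fluorescence both relative to DMSO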
EBV LMP1 NFkB = reduces LMP1-driven NF-kappaB luciferase signal; inhibition, % at 12.5 µM; LMP1-induced NF-kappaB luciferase reporter cells, luminescence; hit rate 0.69% among 350,000; in the data active = inhibition above about 41%; inconclusive = no clear call, values can overlap the other calls;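 also: 0% = neutral control wells and 100% = reference inhibitor control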
TRPM1 prom inh = reduces MITF-dependent TRPM1 promoter luciferase signal; AID 488899; inhibition, % at 12.5 µM; SK-MEL-5 TRPM1 promoter luciferase, 24 h; hit rate 0.83% among 330,000;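 active = mean inhibition across replicates of 60% or more, whatever share of single replicates reaches that level; inconclusive = some that reach 60%, reason not given; inactive = mean inhibition across replicates below 60%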
Numbers without * were called inactive; ? = inconclusive; . = no result shown.

SMILES	Shn3 3UTR inh	LGR2 inh	PAX8 reporter	EWS-Fli block	EBV LMP1 NFkB	TRPM1 prom inh
CCc1ccc(/C=C2\SC(=S)N(CCCC(=O)N(CCO)c3ccccc3)C2=O)cc1	8	6	94*	54*	10	.
C[C@@H]1CN([C@@H](C)CO)C(=O)Cc2cc(NC(=O)C3CC3)ccc2O[C@@H]1CN(C)Cc1ccc(C(=O)O)cc1	.	-5	.	8	.	.
O=C(CCl)N1CCN(S(=O)(=O)c2ccc3c(c2)CCC3)CC1	-4	22	8	5	-6	66*
CO[C@@H]1CN(C)C(=O)c2ccc(NC(=O)C3CC3)cc2OC[C@H](C)N(C(=O)Cc2ccccn2)C[C@@H]1C	.	-17	-6	1	.	.
COc1ccc(C#Cc2ccc3c(c2)[C@]2(C(=O)N3)[C@H](C(N)=O)[C@H]3C(=O)O[C@H](c4ccccc4)[C@H](c4ccccc4)N3[C@@H]2c2ccc(O)cc2)cc1	.	.	.	7	.	.
O=S(=O)(Nc1cccc(-c2cn3cccnc3n2)c1)c1ccc(F)cc1	-1	4	77*	-21	0	9
CN(C)C(=O)c1cccc(-c2ccc([C@H]3[C@@H](CO)N4CCCCN(C(=O)C5CCCC5)C[C@@H]34)cc2)c1	.	.	-7	-8	.	.
O=C(c1ccc(F)cc1)C(CN1CCOCC1)c1ccccc1 (configuration not stated)	94*	58*	.	57*	26	90*
C[C@H](CO)N1C[C@H](C)[C@@H](CN(C)S(=O)(=O)c2ccccc2)OCCCC[C@H](C)Oc2ccc(NS(=O)(=O)c3ccc(Cl)cc3)cc2C1=O	.	9	86*	-3	.	.
CSc1ccccc1OCc1cc(C(=O)N2CCC[C@H]2C(N)=O)no1	1	26	-13	-2	63*	1
COc1ccc(CN(C)C[C@H]2OCCCC[C@H](C)Oc3ccc(NS(=O)(=O)c4ccc(Cl)cc4)cc3C(=O)N([C@H](C)CO)C[C@H]2C)cc1	.	8	65*	12	.	.
CC(=O)Nc1cc([N+](=O)[O-])ccc1N1CCOCC1	-16	9	-1	-16	-3	-1
O=C(c1c(F)c(F)c(F)c(F)c1F)N1CCN(c2cccc(C(F)(F)F)c2)CC1	25	.	67*	.	12	8
O=C(C[C@H]1C[C@H]2c3cc(NC(=O)C4CCOCC4)ccc3O[C@H]2[C@@H](CO)O1)NCc1ccc(Oc2ccccc2)cc1	.	6	-5	-3	.	.
O=C(Nc1cccc(-c2cnc3ccccc3n2)c1)c1cccc(NC(=O)c2ccco2)c1	24	.	72*	.	-45	36
O=C(c1ccccc1)c1nn(-c2ccccc2)c(=O)cc1C(F)(F)F	-1	.	.	.	-14	13
O=C(C[C@H]1CC[C@H](NC(=O)C2CC2)[C@@H](CO)O1)NC1CCC1	.	8	-10	-6	.	.
C[C@@H]1CCCCO[C@@H](CN(C)Cc2ccc(C(F)(F)F)cc2)[C@H](C)CN([C@H](C)CO)C(=O)c2cc(NC(=O)Nc3ccc4c(c3)OCO4)ccc2O1	.	23	71*	26	.	.
N/C(=N\OC(=O)c1ccc2ccccc2c1)c1ccncc1	-15	12	-112	-16	-10	-89
Cc1cc(NC2CCCC2)n2ncc(-c3ccccc3)c2n1	-1	63*	-2	62*	9	-24
CCCC(=O)Nc1ccc2c(c1)C(=O)N(C)[C@H]1CC[C@H](CC(=O)Nc3cn(C)nc3C)O[C@H]1CO2	.	-8	-7	-3	.	.
Cc1ccc2nc(-c3ccc(N)cc3)sc2c1	11	82*	13	69*	24	14
C[C@H](CO)N1C[C@H](C)[C@H](CN(C)C(=O)C2CCCCC2)OCCCC[C@H](C)Oc2ccc(NC(=O)Nc3ccc(F)cc3)cc2C1=O	.	13	74*	5	.	.
Cc1ccc(-c2nn3c(C)nnc3s2)cc1NC(=O)c1ccc(-c2ccc(Cl)cc2Cl)o1	58	.	.	.	0	100*
COc1ccc(Cl)cc1NC(=O)CN(C)CC(=O)NCc1cccs1	-7	-10	14	0	-4	.
SMILES	Shn3 3UTR inh	LGR2 inh	PAX8 reporter	EWS-Fli block	EBV LMP1 NFkB	TRPM1 prom inh
C[C@H]1CCC[C@]2(C)C[C@H]3OC(=O)C(CN4CCCCCC4)[C@H]3C=C12 (some centres not stated)	-93	37	?	8	2	78*
C[C@H]1CN([C@@H](C)CO)C(=O)c2cc(C3=CCCC3)cnc2O[C@H]1CN(C)C(=O)c1ccncc1	.	-7	-2	-1	.	.
C[C@H](CO)N1C[C@H](C)[C@H](CN(C)C(=O)Nc2ccc(C(F)(F)F)cc2)OCCCC[C@H](C)Oc2ccc(NS(=O)(=O)c3ccc(F)cc3)cc2C1=O	.	-5	72*	6	.	.
C[C@@H]1CN([C@H](C)CO)S(=O)(=O)c2ccc(C#CC(C)(C)O)cc2O[C@H]1CN(C)C(=O)CC1CC1	.	-4	.	-8	.	.
O=C(Nc1ccc(-c2nc3ccc(NC(=O)c4cccs4)cc3[nH]2)cc1)c1cccs1	78	.	.	.	-15	79*
Cc1cc(C)n2c(Nc3ccc4c(c3)OCCO4)c(-c3ccc(C)o3)nc2n1	-53	11	-52	-15	-13	-20
O=C(Nc1ccccc1)N1CC(=O)N2[C@@H](CO)[C@H](c3ccc(C#CC4CC4)cc3)[C@@H]2C1	.	7	18	-1	.	.
CCCc1ccc(-c2cc(C(=O)N/N=C/c3ccc([N+](=O)[O-])o3)c3ccccc3n2)cc1	-10	.	.	.	58*	51
C[C@H](CO)N1C[C@H](C)[C@@H](CN(C)C(=O)Nc2ccc3c(c2)OCO3)Oc2ccc(NS(=O)(=O)c3ccccc3)cc2CC1=O	.	-2	-4	-14	.	.
CCOc1cccc(C(=O)Nc2cccc(-c3nnc(-c4ccc(C)cc4)o3)c2)c1	-11	.	.	.	-54	82*
O=C(C[C@H]1CC[C@H](NC(=O)c2ccncc2)[C@@H](CO)O1)NCC1CCCCC1	.	-6	-5	2	.	.
CSc1nc(C)cc(C)c1C#N	1	-31	.	.	94*	-20
CO[C@H]1CN(C)C(=O)c2cc(NC(C)=O)ccc2OC[C@H](C)N(CC2CC2)C[C@H]1C	.	-12	10	-1	.	.
CNC(=O)C[C@@H]1CC[C@H]2[C@@H](COC[C@H](O)CN2Cc2ccncc2)O1	.	-15	0	-8	.	.
C=CC(=O)N1C/C(=C/c2ccccc2)C(=O)/C(=C\c2ccccc2)C1	97*	100*	80*	72*	85*	97*
CN1CCCCN2[C@@H](CO)[C@H](c3ccc(Br)cc3)[C@@H]2C1	.	-9	0	-11	.	.
CCCCCC(=O)N[C@@H](c1ccccc1)[C@@H](O)C(=O)O[C@H]1C[C@@]2(O)[C@@H](OC(=O)c3ccccc3)C3[C@](C)(C(=O)[C@H](OC(C)=O)C(=C1C)C2(C)C)[C@@H](O)C[C@H]1OC[C@@]31OC(C)=O (some centres not stated)	17	5	.	57*	9	.
C[C@@H]1CCCCO[C@H](CN(C)S(=O)(=O)c2ccccc2)[C@H](C)CN([C@@H](C)CO)C(=O)c2cc(NS(=O)(=O)c3cccs3)ccc2O1	.	8	-24	6	.	.
c1cnc2ccc3ncccc3c2c1	-9	0	-14	-22	-2	-2
CC(=O)[C@H]1CC[C@H]2[C@@H]3CCC4=CC(=O)CC[C@]4(C)[C@H]3[C@H](O)C[C@]12C	-8	3	-17	-2	5	-4
CNC(=O)c1ccc(-c2cc3onc(-c4ccccc4)c3c(=O)n2C)cc1	-48	-30	-108	-133	-4	-92

Screening data (PubChem)
